# Results published in the supplement of paper PMC10849652.
# Of roughly 7,900 targets only a part is listed; those with a hit were picked by preference. About 0.6% of all pairs of compound and target were hits. Values without a mark were called inactive.
# Columns and labels:
# Test in all cases: log2 fold change, soluble protein after heating vs DMSO (PISA); higher = thermal stabilisation; K562 cells, 10 uM, 30 min; active = over 0.2 and 3.5 SD of the protein, either way, in both replicates (recomputed)
# IRAK-1-4 Inhibitor I = compound: C1COCCN1CCN2C3=CC=CC=C3N=C2NC(=O)C4=CC(=CC=C4)[N+](=O)[O-] [IRAK-1-4 Inhibitor I]
# How it was run: (§1)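 Quantification of soluble protein used TMTpro 16plex LC-MS/MS, with channel sums equalised. Samples were the supernatant after 21,000xg for 90 min of pooled aliquots from K562 cells (2×10^6 cells/mL) treated with 10 μM compound for 30 min, heated for 3 min over 48°C-58°C, and extracted in PBS with 0.5% NP-40 at 4°C. Values, from duplicates, describe thermal stability against control samples on a log2 fold-change scale.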
# ibrutinib = compound: C=CC(=O)N1CCC[C@@H](n2nc(-c3ccc(Oc4ccccc4)cc3)c3c(N)ncnc32)C1 [ibrutinib]
# How it was run: as §1
# [1] = compound: CC(=O)c1cnc2ccc(-c3cc(Cl)c(O)c(Cl)c3)nc2c1N[C@H]1CC[C@H](CN(C)C)CC1
# How it was run: as §1
# ralimetinib = compound: CC(C)(C)Cn1c(N)nc2ccc(-c3[nH]c(C(C)(C)C)nc3-c3ccc(F)cc3)nc21 [ralimetinib]
# How it was run: as §1
# [2] = compound: CC(C)(O)CC(=O)NCCn1ccc2ncnc(Nc3ccc(Oc4cccc(C(F)(F)F)c4)c(Cl)c3)c21
# How it was run: as §1
# [3] = compound: CC(C)C1=C2N=C(C=C(N2N=C1)NCC3=CC=CC=C3)NCCCCCCN
# How it was run: as §1
# [4] = compound: CC(C)C[C@@H](C=O)NC(=O)[C@H](CC(C)C)NC(=O)[C@H](CC(C)C)NC(=O)OCc1ccccc1
# How it was run: as §1
# pinometostat = compound: CC(C)N(C[C@H]1O[C@@H](n2cnc3c(N)ncnc32)[C@H](O)[C@@H]1O)[C@H]1C[C@@H](CCc2nc3cc(C(C)(C)C)ccc3[nH]2)C1 [pinometostat]
# How it was run: as §1
# [5] = compound: CC1=C(C(CC(=O)N1)C2=CC=C(C=C2)C(F)(F)F)C(=O)NC3=C(C=C4C(=C3)C=NN4)F
# How it was run: as §1
# [6] = compound: CC1=C(C2=C(C=C1)C(=O)C3=CC=CC=C3N2CCCN)C
# How it was run: as §1
# Chain of UniProt Q53EL6 (Q53EL6 whole entry, looked up): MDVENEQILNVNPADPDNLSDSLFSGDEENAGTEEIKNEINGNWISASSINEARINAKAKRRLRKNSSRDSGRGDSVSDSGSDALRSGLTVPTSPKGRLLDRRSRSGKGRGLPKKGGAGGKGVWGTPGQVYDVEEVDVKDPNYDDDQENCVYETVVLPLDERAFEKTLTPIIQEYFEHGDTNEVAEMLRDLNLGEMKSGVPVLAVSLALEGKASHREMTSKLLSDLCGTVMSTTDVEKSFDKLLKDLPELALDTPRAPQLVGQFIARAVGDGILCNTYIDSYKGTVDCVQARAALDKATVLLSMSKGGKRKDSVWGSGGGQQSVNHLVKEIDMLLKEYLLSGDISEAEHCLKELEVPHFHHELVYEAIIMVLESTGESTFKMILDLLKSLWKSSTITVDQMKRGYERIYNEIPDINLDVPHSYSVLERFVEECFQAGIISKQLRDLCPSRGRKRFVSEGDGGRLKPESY
# Chain of UniProt O00232 (O00232 whole entry, looked up): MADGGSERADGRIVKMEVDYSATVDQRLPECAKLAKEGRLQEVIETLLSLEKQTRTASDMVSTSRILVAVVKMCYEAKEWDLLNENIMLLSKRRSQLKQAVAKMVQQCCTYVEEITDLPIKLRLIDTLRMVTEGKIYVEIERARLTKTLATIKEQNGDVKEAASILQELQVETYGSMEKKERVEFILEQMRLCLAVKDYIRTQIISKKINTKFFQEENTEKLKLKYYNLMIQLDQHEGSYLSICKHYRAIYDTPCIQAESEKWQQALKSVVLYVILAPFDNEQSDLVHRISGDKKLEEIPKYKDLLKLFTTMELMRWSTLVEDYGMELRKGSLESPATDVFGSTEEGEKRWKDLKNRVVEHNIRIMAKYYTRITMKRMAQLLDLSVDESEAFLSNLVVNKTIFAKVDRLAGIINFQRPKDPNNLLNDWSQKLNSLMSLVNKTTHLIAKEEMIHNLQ
# Chain of UniProt P27986 (P27986 whole entry, looked up): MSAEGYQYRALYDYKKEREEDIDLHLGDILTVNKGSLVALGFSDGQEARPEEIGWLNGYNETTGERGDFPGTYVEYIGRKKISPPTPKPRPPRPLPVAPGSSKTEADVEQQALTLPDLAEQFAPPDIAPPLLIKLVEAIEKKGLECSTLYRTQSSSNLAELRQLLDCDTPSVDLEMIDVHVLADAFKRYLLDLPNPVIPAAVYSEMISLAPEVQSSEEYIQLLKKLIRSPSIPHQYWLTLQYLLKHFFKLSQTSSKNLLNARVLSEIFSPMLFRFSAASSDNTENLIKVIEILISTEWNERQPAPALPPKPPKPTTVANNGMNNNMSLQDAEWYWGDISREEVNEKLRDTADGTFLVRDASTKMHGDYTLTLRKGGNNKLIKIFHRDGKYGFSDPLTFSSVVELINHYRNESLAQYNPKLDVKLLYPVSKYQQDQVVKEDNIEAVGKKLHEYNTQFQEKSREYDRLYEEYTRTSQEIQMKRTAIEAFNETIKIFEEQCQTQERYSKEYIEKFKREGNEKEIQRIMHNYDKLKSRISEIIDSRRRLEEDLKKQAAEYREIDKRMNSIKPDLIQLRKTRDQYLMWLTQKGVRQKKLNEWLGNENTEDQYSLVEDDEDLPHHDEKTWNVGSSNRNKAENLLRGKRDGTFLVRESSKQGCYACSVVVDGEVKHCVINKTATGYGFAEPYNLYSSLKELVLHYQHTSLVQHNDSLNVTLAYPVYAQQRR
# Chain of UniProt P42338 (P42338 whole entry, looked up): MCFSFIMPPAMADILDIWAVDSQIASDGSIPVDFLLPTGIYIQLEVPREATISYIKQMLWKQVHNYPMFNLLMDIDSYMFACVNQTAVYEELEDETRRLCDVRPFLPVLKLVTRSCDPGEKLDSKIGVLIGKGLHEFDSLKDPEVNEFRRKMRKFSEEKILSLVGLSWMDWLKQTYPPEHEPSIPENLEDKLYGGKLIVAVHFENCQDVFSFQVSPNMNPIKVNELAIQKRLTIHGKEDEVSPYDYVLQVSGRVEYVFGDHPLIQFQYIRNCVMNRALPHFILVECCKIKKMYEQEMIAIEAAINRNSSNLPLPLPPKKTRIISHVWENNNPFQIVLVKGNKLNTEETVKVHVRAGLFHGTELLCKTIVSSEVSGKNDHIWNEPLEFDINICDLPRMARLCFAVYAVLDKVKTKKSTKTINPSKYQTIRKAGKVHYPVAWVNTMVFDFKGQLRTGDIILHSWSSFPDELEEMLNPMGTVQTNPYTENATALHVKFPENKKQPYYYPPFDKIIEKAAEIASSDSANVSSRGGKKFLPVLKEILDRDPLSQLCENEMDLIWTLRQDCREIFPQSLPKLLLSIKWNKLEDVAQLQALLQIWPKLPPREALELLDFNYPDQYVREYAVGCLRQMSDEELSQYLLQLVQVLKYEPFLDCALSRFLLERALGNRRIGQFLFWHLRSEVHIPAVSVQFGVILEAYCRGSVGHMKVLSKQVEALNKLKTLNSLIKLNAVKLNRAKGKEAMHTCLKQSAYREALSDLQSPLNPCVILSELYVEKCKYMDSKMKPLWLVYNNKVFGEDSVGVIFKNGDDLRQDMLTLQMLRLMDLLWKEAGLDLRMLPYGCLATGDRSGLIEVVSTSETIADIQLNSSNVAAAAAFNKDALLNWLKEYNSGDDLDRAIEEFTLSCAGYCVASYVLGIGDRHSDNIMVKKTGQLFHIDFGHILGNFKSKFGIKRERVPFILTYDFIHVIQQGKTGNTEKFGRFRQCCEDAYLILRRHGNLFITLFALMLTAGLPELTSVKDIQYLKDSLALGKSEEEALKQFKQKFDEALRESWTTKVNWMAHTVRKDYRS
# Chain of UniProt Q14671 (Q14671 whole entry, looked up): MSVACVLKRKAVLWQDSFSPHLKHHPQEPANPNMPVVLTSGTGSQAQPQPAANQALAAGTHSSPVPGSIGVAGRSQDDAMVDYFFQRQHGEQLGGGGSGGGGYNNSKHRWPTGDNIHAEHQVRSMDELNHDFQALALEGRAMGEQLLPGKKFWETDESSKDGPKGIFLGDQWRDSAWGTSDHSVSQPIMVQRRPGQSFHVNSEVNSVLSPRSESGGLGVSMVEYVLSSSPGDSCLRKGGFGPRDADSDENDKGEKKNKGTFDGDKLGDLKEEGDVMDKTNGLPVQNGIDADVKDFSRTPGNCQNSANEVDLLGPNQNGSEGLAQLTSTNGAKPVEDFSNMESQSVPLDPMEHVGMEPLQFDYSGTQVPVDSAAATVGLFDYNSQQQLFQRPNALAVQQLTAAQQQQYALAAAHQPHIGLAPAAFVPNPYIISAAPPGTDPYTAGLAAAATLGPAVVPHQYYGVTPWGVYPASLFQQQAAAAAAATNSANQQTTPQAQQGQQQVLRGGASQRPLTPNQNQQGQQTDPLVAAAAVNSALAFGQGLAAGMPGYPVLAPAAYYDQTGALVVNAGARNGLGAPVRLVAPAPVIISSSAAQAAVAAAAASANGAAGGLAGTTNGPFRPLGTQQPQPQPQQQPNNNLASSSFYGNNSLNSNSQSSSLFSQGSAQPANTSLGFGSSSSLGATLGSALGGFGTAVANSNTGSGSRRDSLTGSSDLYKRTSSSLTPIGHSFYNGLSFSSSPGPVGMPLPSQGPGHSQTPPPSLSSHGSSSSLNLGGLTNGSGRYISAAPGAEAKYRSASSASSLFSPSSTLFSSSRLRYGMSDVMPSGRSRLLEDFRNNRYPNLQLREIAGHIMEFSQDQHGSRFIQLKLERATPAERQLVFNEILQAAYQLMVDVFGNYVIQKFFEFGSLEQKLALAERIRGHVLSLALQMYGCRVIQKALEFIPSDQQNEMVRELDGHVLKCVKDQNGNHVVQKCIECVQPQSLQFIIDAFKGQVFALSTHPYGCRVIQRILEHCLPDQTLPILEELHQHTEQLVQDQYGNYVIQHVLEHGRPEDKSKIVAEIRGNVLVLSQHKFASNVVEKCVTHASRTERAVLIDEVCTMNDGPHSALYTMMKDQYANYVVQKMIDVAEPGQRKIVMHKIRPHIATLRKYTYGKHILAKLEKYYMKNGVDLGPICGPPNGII
# Chain of UniProt Q15004 (Q15004 whole entry, looked up): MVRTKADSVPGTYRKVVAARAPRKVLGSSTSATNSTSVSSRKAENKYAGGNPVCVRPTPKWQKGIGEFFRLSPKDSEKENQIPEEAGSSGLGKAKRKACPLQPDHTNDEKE
# Chain of UniProt O60925 (O60925 whole entry, looked up): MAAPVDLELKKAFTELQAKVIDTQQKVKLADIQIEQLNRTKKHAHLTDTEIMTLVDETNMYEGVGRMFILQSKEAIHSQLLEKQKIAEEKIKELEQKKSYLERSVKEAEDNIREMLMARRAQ
Target,log2 fold change (IRAK-1-4 Inhibitor I),log2 fold change (ibrutinib),log2 fold change [1],log2 fold change (ralimetinib),log2 fold change [2],log2 fold change [3],log2 fold change [4],log2 fold change (pinometostat),log2 fold change [5],log2 fold change [6]
PIK3R1 (UniProt P27986),0.032,-0.004,0.077,0.038,-0.04,-0.011,0.027,0.083,0.004,0.072
PRKCD (UniProt Q05655),0.043,-0.027,-0.685 (active),-0.041,-0.013,-0.004,0.022,0.017,-0.024,0
PIK3CB (UniProt P42338),-0.051,-0.049,0.082,0.013,-0.082,-0.082,0.02,-0.069,-0.026,0.041
PSMD12 (UniProt O00232),-0.055,-0.022,0.03,0.004,-0.01,0,-0.251 (active),0.03,0.007,0.015
PFDN1 (UniProt O60925),-0.187,-0.119,-0.002,-0.141,-0.031,0.062,-0.13,-0.175,-0.021,0.254
PCLAF (UniProt Q15004),0.055,0.034,-0.061,-0.012,0.036,0.184,0.278 (active),-0.012,0.139,-0.088
PECAM1 (UniProt P16284),0.021,0.004,-0.031,-0.002,-0.082,0.141,-0.057,0.012,0.039,0.261 (active)
PRG4 (UniProt Q92954),-0.072,-0.005,0,0.011,0.059,0.29,0.054,-0.068,0.039,-0.127
PIK3C3 (UniProt Q8NEB9),-0.012,-0.005,0.058,0.082,0.002,-0.003,0.035,0.14,-0.021,0.013
PUM1 isoform 3 (UniProt Q14671),0.004,0.02,-0.097,0.013,-0.022,-0.059,0.02,0.023,0.006,0.063
PDCD6IP (UniProt Q8WUM4),-0.156,-0.11,-0.039,0.046,-0.198,-0.327,0.019,0.084,0.015,0.044
PDCD4 (UniProt Q53EL6),-0.043,-0.05,0.271,-0.042,-0.091,-0.194,-0.015,-0.046,-0.123,-0.17
PLBD1 (UniProt Q6P4A8),0.033,-0.002,0.025,-0.077,0.036,-0.012,-0.015,0.057,-0.019,0.02
PRKCA (UniProt P17252),0.012,-0.02,-0.595 (active),-0.039,-0.02,-0.035,0.104,-0.015,0.011,0.064
PDLIM7 (UniProt Q9NR12),0.017,0.005,-0.054,0.08,-0.035,0.024,-0.045,-0.019,0.004,0.065
